# Data from the supplement of paper PMC8728848.
# Shown is part of a subset that was picked to be rich in the strongest signals.
# B1: Erv41-EDTA (Saccharomyces cerevisiae), Q04651 (protein)
# chain: MKFLVNVALVFMVVYISYIYAAAPEHHHHHHDYDIPTTENLYFQGAMGYIDQQYVVDSQVRDTVQINMDIYVNTKCDWLQINVRDQTMDRKLVLEELQLEEMPFFIPYDTKVNDINEIITPELDEILGEAIPAEFREKLDTRSFFDESDPNKAHLPEFNGCHVFGSIPVNRVSGELQITAKSLGYVASRKAPLEELKFNHVINEFSFGDFYPYIDNPLDNTAQFNQDEPLTTYVYYTSVVPTLFKKLGAEVDTNQYSVNDYRYLYKDVAAKGDKMPGIFFKYNFEPLSIVVSDVRL
# Columns and labels:
# Assay in all cases: glycan array binding signal (z-score within array); higher = stronger binding
# Details in all cases: glycan notation: IUPAC condensed, linker removed
# [1] = target: GlcNAc(a1-3)Gal(b1-4)GlcNAc
# Outline: (§1)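 Glycan array binding is given as a within-array Z-score, which can be read as non-binding when negative. The arrays, 3228 of them, came from the Consortium for Functional Glycomics database and were retained only where the protein sequence was available. Z-scores were averaged across arrays of the same protein sequence at different concentrations or buffers and across linkers.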
# [2] = target: GlcNAc(b1-2)Man(a1-3)[GlcNAc(b1-4)][GlcNAc(b1-2)Man(a1-6)]Man(b1-4)GlcNAc(b1-4)[Fuc(a1-6)]GlcNAc
# Outline: as §1
# [3] = target: GlcNAc(b1-2)[GlcNAc(b1-6)]Man(a1-6)[GlcNAc(b1-2)Man(a1-3)]Man(b1-4)GlcNAc(b1-4)[Fuc(a1-6)]GlcNAc
# Outline: as §1
# [4] = target: GlcNAc(b1-3)Gal(b1-4)GlcNAc(b1-3)Gal(b1-4)GlcNAc(b1-2)[GlcNAc(b1-3)Gal(b1-4)GlcNAc(b1-3)Gal(b1-4)GlcNAc(b1-6)]Man(a1-6)[GlcNAc(b1-3)Gal(b1-4)GlcNAc(b1-3)Gal(b1-4)GlcNAc(b1-2)Man(a1-3)]Man(b1-4)GlcNAc(b1-4)[Fuc(a1-6)]GlcNAc
# Outline: as §1
# [5] = target: GlcNAc(b1-3)Gal(b1-4)GlcNAc(b1-3)Gal(b1-4)GlcNAc(b1-3)Gal(b1-4)GlcNAc(b1-2)Man(a1-3)[GlcNAc(b1-3)Gal(b1-4)GlcNAc(b1-3)Gal(b1-4)GlcNAc(b1-3)Gal(b1-4)GlcNAc(b1-2)Man(a1-6)]Man(b1-4)GlcNAc(b1-4)GlcNAc
# Outline: as §1
# Kdn(a2-3)Gal(b1-3)GalNAc = target: Kdn(a2-3)Gal(b1-3)GalNAc
# Outline: as §1
# [6] = target: Man(a1-2)Man(a1-2)Man(a1-3)Man
# Outline: as §1
# [7] = target: Man(a1-3)[Man(a1-6)]Man(b1-4)GlcNAc(b1-4)[Fuc(a1-6)]GlcNAc
# Outline: as §1
# [8] = target: Neu5Ac(a2-3)Gal(b1-3)[Neu5Ac(a2-6)]GalNAc
# Outline: as §1
# [9] = target: Neu5Ac(a2-3)Gal(b1-3)]Neu5Ac(a2-3)Gal(b1-4)]GlcNAc
# Outline: as §1
# [10] = target: Neu5Ac(a2-3)Gal(b1-4)GlcNAc(b1-2)Man(a1-3)[Neu5Ac(a2-3)Gal(b1-4)GlcNAc(b1-2)Man(a1-6)]Man(b1-4)GlcNAc(b1-4)[Fuc(a1-6)]GlcNAc
# Outline: as §1
# [11] = target: Neu5Ac(a2-3)Gal(b1-4)GlcNAc(b1-2)[Neu5Ac(a2-3)Gal(b1-4)GlcNAc(b1-4)]Man(a1-3)[GlcNAc(b1-4)][Neu5Ac(a2-3)Gal(b1-4)GlcNAc(b1-2)[Neu5Ac(a2-3)Gal(b1-4)GlcNAc(b1-6)]Man(a1-6)]Man(b1-4)GlcNAc(b1-4)GlcNAc
# Outline: as §1
# [12] = target: Neu5Ac(a2-3)Gal(b1-4)GlcNAc(b1-2)[Neu5Ac(a2-3)Gal(b1-4)GlcNAc(b1-4)]Man(a1-3)[GlcNAc(b1-4)][Neu5Ac(a2-3)Gal(b1-4)GlcNAc(b1-4)Man(a1-6)]Man(b1-4)GlcNAc(b1-4)GlcNAc
# Outline: as §1
# [13] = target: Neu5Ac(a2-3)Gal(b1-4)GlcNAc(b1-6)GalNAc
# Outline: as §1
# [14] = target: Neu5Ac(a2-3)Gal(b1-4)[Fuc(a1-3)]GlcNAc
# Outline: as §1
# [15] = target: Neu5Ac(a2-3)Gal(b1-4)[Fuc(a1-3)]GlcNAc(b1-3)GalNAc
# Outline: as §1
# [16] = target: Neu5Ac(a2-3)Gal6S(b1-4)GlcNAc
# Outline: as §1
# [17] = target: Neu5Ac(a2-6)Gal(b1-4)GlcNAc(b1-2)Man(a1-3)Man(b1-4)GlcNAc(b1-4)GlcNAc
# Outline: as §1
# [18] = target: Neu5Ac(a2-6)Gal(b1-4)GlcNAc(b1-3)Gal(b1-4)GlcNAc(b1-3)Gal(b1-4)GlcNAc(b1-2)Man(a1-3)[Neu5Ac(a2-6)Gal(b1-4)GlcNAc(b1-3)Gal(b1-4)GlcNAc(b1-3)Gal(b1-4)GlcNAc(b1-2)Man(a1-6)]GalNAc
# Outline: as §1
# [19] = target: Neu5Ac(a2-6)Gal(b1-4)GlcNAc(b1-6)[Gal(b1-3)]GalNAc
# Outline: as §1
# [20] = target: Neu5Ac(a2-6)Gal(b1-4)GlcNAc6S
# Outline: as §1
# [21] = target: Neu5Ac(a2-6)GlcNAc(b1-4)GlcNAc
# Outline: as §1
# [22] = target: Neu5Ac(a2-8)Neu5Ac(a2-3)Gal(b1-3)GalNAc(b1-4)[Neu5Ac(a2-3)]Gal(b1-4)Glc
# Outline: as §1
# [23] = target: Neu5Ac(a2-8)Neu5Ac(a2-3)[Gal(b1-3)GalNAc(b1-4)]Gal(b1-4)Glc
# Outline: as §1
# [24] = target: Neu5Gc(a2-8)Neu5Gc(a2-3)Gal(b1-4)GlcNAc
# Outline: as §1
# [25] = target: Neu5Gc(a2-8)Neu5Gc(a2-6)Gal(b1-4)GlcNAc
# Outline: as §1
binder,measurement,setting,value
B1,glycan array binding signal (z-score),[1],-0.577
same,glycan array binding signal (z-score),[2],0.162
same,glycan array binding signal (z-score),[3],2.54
same,glycan array binding signal (z-score),[4],1.25
same,glycan array binding signal (z-score),[5],0.272
same,glycan array binding signal (z-score),Kdn(a2-3)Gal(b1-3)GalNAc,0.349
same,glycan array binding signal (z-score),[6],-0.638
same,glycan array binding signal (z-score),[7],-0.081
same,glycan array binding signal (z-score),[8],-0.609
same,glycan array binding signal (z-score),[9],-0.585
same,glycan array binding signal (z-score),[10],2.09
same,glycan array binding signal (z-score),[11],1.18
same,glycan array binding signal (z-score),[12],-0.72
same,glycan array binding signal (z-score),[13],-0.767
same,glycan array binding signal (z-score),[14],0.162
same,glycan array binding signal (z-score),[15],1.5
same,glycan array binding signal (z-score),[16],0.025
same,glycan array binding signal (z-score),[17],1.97
same,glycan array binding signal (z-score),[18],2.65
same,glycan array binding signal (z-score),[19],0.134
same,glycan array binding signal (z-score),[20],-0.865
same,glycan array binding signal (z-score),[21],0.004
same,glycan array binding signal (z-score),[22],-0.348
same,glycan array binding signal (z-score),[23],1.35
same,glycan array binding signal (z-score),[24],0.393
same,glycan array binding signal (z-score),[25],1.14
